# In the supplement of paper PMC8975748:
# Structures can show the parent of a compound that is named as a salt.
# Test system: Saccharomyces cerevisiae BY4741 SeMeCo community
# Test: z-score of subpopulation abundance vs DMSO median, subpopulation auxotrophic for H; higher = larger share of this subpopulation than in DMSO controls
# Conditions: 10 µM; 24 h; SM minimal medium; subpopulation (auxotrophy): H
# Experimental: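 Fluorescent four-plasmid SeMeCo (self-establishing metabolically cooperating S. cerevisiae BY4741 community; plasmids pH-mRuby2, pL-mWasabi, pU-eCFP, pM-TagRFP657) was grown 24 h in minimal SM medium with each Selleck FDA-approved drug at 10 µM in 384-well plates. Cells were fixed and imaged by high-content confocal microscopy. For each auxotrophic subpopulation (and the prototroph), a z-score gives the deviation from the DMSO vehicle-control population median.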
row,Structure (SMILES),z-score of subpopulation abundance
1,CN1[C@@H]2C[C@@H](OC(=O)[C@H](CO)c3ccccc3)C[C@H]1[C@@H]1O[C@@H]12 [Scopolamine HBr trihydrate],-0.46
2,CCN(CC)CCOC(=O)C(O)(c1ccccc1)c1ccccc1 [Benactyzine hydrochloride],-0.16
3,CCN(C)C(=O)Oc1cccc([C@H](C)N(C)C)c1 [Rivastigmine],-0.34
4,Cn1cc(C2=C(c3cn(C4CCN(Cc5ccccn5)CC4)c4ccccc34)C(=O)NC2=O)c2ccccc21,-2.71
5,CN1[C@@H]2CC[C@H]1C[C@@H](OC(=O)C(CO)c1ccccc1)C2 (stereo not given in full) [Atropine sulfate monohydrate],-0.43
6,CCN1CC2(OC(=O)c3ccccc3NC(C)=O)CCC(OC)C34C1C(CC23)C1(O)CC(OC)C2CC4C1(O)C2OC (stereo not given) [Lappaconitine],-0.16
7,Nc1nc(N)nc(NC2CC2)n1 [Cyromazine],0.14
8,CC(C)(O)C(Cl)(Cl)Cl [Chlorobutanol],-0.15
9,NC(=O)CN1CCCC1=O [Piracetam],1.01
10,O=c1[nH]c2ccccc2n1CCCN1CCC(n2c(=O)[nH]c3cc(Cl)ccc32)CC1 [Domperidone],0.24
11,CNC1CC(N)C(O)C(OC2OC(CO)C(O)C3OC4(OC(C(N)CO)C(O)C(O)C4O)OC23)C1O (stereo not given) [Hygromycin B],-0.88
12,O=c1cccc2n1C[C@@H]1CNC[C@H]2C1 [Cytisine],-0.04
13,COc1ccc(C=O)cc1 [p-Anisaldehyde],-0.35
14,C[C@@H]1CC[C@H]2[C@@H](C)C(=O)O[C@@H]3O[C@@]4(C)CC[C@@H]1[C@]32OO4 [Artemisinin],1.06
15,CN(C)C(=O)Oc1ccc[n+](C)c1 [Pyridostigmine Bromide],0.16
16,N[C@@H]1C[C@H]1c1ccccc1 [Tranylcypromine (2-PCPA) HCl],-0.67
17,C[C@@H]1O[C@@H](O[C@H]2C[C@@H](O)[C@]3(CO)[C@H]4[C@H](O)C[C@]5(C)[C@@H](C6=CC(=O)OC6)CC[C@]5(O)[C@@H]4CC[C@]3(O)C2)[C@H](O)[C@H](O)[C@H]1O [Ouabain],-1.13
18,"NCC(O)c1ccc(O)cc1 (racemic) [(+,-)-Octopamine HCl]",-1.07
19,CC(=O)OCC1=C(C(=O)O)N2C(=O)C(N)C2SC1 (stereo not given) [7-Aminocephalosporanic acid],0.4
20,CN(C)[C@@H]1C(=O)C(C(N)=O)=C(O)[C@@]2(O)C(=O)C3=C(O)c4c(O)cccc4[C@@](C)(O)[C@H]3[C@H](O)[C@@H]12 [Oxytetracycline Dihydrate],0.31

row,Structure (SMILES),z-score of subpopulation abundance
1,CC[N+](C)(CC)CCOC(=O)C(O)(c1ccccc1)c1ccccc1 [Methylbenactyzine Bromide],0.06
2,C[C@H]1O[C@H](O[C@H]2[C@H](O)[C@@H](O)[C@@H](O)[C@H](O)[C@@H]2O)[C@@H](N)C[C@@H]1NC(=N)C(=O)O [Kasugamycin hydrochloride],0.49
3,O=C(O[C@H]1C[C@H]2CC[C@@H](C1)[N+]21CCCC1)C(O)(c1ccccc1)c1ccccc1 [Trospium chloride],-0.71
4,CCCN1C[C@H](CSC)C[C@@H]2c3cccc4[nH]cc(c34)C[C@H]21 [Pergolide Mesylate],-0.28
5,C=C[C@H]1CN2CC[C@H]1C[C@H]2[C@H](O)c1ccnc2ccccc12 [Cinchonidine],-0.15
6,Nc1ccncc1 [4-Aminopyridine],-0.01
7,C=CCN1C[C@H](C(=O)N(CCCN(C)C)C(=O)NCC)C[C@@H]2c3cccc4[nH]cc(c34)C[C@H]21 [Cabergoline],-0.38
8,CC(=O)O[C@H]1C[C@@H]2CC[C@@H]3[C@H](CC[C@@]4(C)[C@H]3C[C@H]([N+]3(C)CCCCC3)[C@@H]4OC(C)=O)[C@@]2(C)C[C@@H]1[N+]1(C)CCCCC1 [Pancuronium dibromide],-0.63
9,CC[C@H]1[C@@H]2C[C@H]3[C@@H]4N(C)c5ccccc5[C@]45C[C@@H]([C@@H]2[C@H]5O)N3[C@@H]1O [Ajmaline],-0.87
10,CC(C)N(CCC(C(N)=O)(c1ccccc1)c1ccccn1)C(C)C (stereo not given) [Disopyramide],1.28
11,CN[C@@H]1[C@@H](O)[C@@H](O[C@@H]2[C@@H](O)[C@H](O[C@H]3O[C@H](CN)CC[C@H]3N)[C@@H](N)C[C@H]2N)OC[C@]1(C)O.CN[C@@H]1[C@@H](O)[C@@H](O[C@@H]2[C@@H](O)[C@H](O[C@H]3O[C@H]([C@@H](C)N)CC[C@H]3N)[C@@H](N)C[C@H]2N)OC[C@]1(C)O.CN[C@@H]1[C@@H](O)[C@@H](O[C@@H]2[C@@H](O)[C@H](O[C@H]3O[C@H]([C@@H](C)NC)CC[C@H]3N)[C@@H](N)C[C@H]2N)OC[C@]1(C)O [Gentamicin Sulfate],-0.2
12,NCCc1c[nH]c2ccc(O)cc12 [Serotonin HCl],-1.54
13,CCCCCCCCCCCCCCCC[n+]1ccccc1 [Cetylpyridinium Chloride],19.3
14,COc1ccc(C(CN(C)C)C2(O)CCCCC2)cc1 (stereo not given) [Venlafaxine HCl],-0.98
15,CN(C)[C@@H]1C(=O)C(C(N)=O)=C(O)[C@@]2(O)C(=O)C3=C(O)c4c(O)cccc4[C@@](C)(O)[C@H]3[C@H](O)[C@@H]12 [Oxytetracycline (Terramycin)],1.45
16,COc1ccc2c(c1)[C@]13CCCC[C@@H]1[C@H](C2)N(C)CC3 [Dextromethorphan hydrobromide hydrate],0.44
17,CC(C)=CCOc1c2occc2cc2ccc(=O)oc12 [Imperatorin],0.08
18,CCC1=C[C@H]2CN3CCc4c([nH]c5ccccc45)[C@](C(=O)OC)(C2)[C@H]13 [Catharanthine],-0.99
19,CN1[C@@H]2C[C@@H](OC(=O)[C@H](CO)c3ccccc3)C[C@H]1[C@@H]1O[C@@H]12 [Scopolamine HBr],-0.96
20,CN[C@@H]1[C@@H](O)[C@@H](O[C@@H]2[C@@H](O)[C@H](O[C@H]3O[C@H]([C@@H](C)O)[C@@H](O)[C@H](O)[C@H]3N)[C@@H](N)C[C@H]2N)OC[C@]1(C)O [Geneticin (G418 Sulfate)],-0.21
